Inhibition data for 62 compounds are collected here from PubChem BioAssay AID1619 (SRMLSC, 2009).

Each structure is given as a SMILES string. Among all 220,000 compounds or so, about 830 (0.38%) were called active. A selection follows. Measured potencies and affinities stand elsewhere. A number with no mark means an inactive call.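 How the source made its calls: active means compound inhibiting the enzyme by more than half at any dose during confirmatory dose-response retesting; inconclusive means strong single-dose inhibitors picked by rank but not retested; inactive means the rest.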

Sequence of Leucine aminopeptidase (Plasmodium falciparum (isolate 3D7)) (Q8IL11 whole entry, looked up): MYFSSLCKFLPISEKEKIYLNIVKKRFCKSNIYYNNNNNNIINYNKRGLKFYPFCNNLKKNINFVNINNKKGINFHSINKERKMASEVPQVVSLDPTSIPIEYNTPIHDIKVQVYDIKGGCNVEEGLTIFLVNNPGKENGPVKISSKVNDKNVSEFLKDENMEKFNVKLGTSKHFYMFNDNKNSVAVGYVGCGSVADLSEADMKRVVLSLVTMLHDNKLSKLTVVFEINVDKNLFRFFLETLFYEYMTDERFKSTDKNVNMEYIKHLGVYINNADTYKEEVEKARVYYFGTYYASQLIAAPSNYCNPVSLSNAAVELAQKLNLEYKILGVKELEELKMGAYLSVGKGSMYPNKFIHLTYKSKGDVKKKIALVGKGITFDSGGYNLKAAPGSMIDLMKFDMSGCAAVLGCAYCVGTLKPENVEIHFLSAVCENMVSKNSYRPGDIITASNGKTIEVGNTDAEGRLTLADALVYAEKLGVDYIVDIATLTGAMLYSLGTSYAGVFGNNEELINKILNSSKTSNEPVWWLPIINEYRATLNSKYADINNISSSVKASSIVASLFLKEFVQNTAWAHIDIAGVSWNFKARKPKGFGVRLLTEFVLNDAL

This assay addresses Leucine aminopeptidase (Plasmodium falciparum (isolate 3D7)) (UniProt Q8IL11). As to the kind of experiment: P. falciparum M17LAP inhibitors, primary screen, biochemical, fluorogenic H-Leu-NHMec substrate, 1536-well (AID 1619).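 Further: plate controls were full reaction with DMSO carrier for no effect and no enzyme background for full effect.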 Particulars: recombinant M17LAP, H-Leu-NHMec fluorogenic kinetic assay; at 30 µM; active compounds read high.
The term inhibition denotes the drop in the measured response relative to a control, in per cent. For `COC(=O)C1=C(O)C2(C(=O)O)CC(C(=O)OC)=C(O)C(C(=O)O)(C1)C2`, the inhibition was -3.67%.

With `CC(=O)NC1(C(=O)O)CCCC1`, the inhibition was 9.39%.

With `Cc1ccc(S(=O)(=O)NCCCCCC(=O)Nc2ccccc2)cc1`, the inhibition was 3.08%.

Consider `CCN1C(=O)/C(=C2/C=Cc3ccccc3N2CC)SC1=S`, for which the inhibition is -0.63%.

As for `Cc1[nH]nc2c1C(c1ccsc1)C(C#N)=C(N)O2` (configuration not stated), the inhibition is 29.4%.

In the case of `CC(C)CC1C(C#N)=C(N)Oc2n[nH]c(-c3cccs3)c21` (configuration not stated), the inhibition is 73.3%.

For `CCc1[nH]nc2c1C(c1cccnc1)C(C#N)=C(N)O2` (configuration not stated), the inhibition is 11.3%.

Consider `CC(C)(C)c1[nH]nc2c1C(c1cccnc1)C(C#N)=C(N)O2` (configuration not stated), for which the inhibition was 5.24%.

With `CCCc1[nH]nc2c1C(c1ccsc1)C(C#N)=C(N)O2` (configuration not stated), the inhibition was 2.74%.

On to `Cc1[nH]nc2c1C(CC(C)C)C(C#N)=C(N)O2` (configuration not stated), for which the inhibition was 14.9%.

For the compound `N#CC1=C(N)Oc2n[nH]c(-c3ccccc3)c2C1c1ccncc1` (configuration not stated), the inhibition was 62.5%.

Consider `CCCc1[nH]nc2c1C(c1ccncc1)C(C#N)=C(N)O2` (configuration not stated), for which the inhibition was 30.1%.

In the case of `CO/N=C/NC(=O)c1c(OC)ccnc1Oc1ccccc1`, the inhibition is 6.63%.

For `CSCCC(NC(=O)c1ccc([N+](=O)[O-])cc1Cl)C(=O)OCC(=O)N(C)C` (configuration not stated), the inhibition was -3.36%.

`O=C(Nc1ccccc1C(=O)N1CCOCC1)C1CCCO1` (configuration not stated): the inhibition was -7.06%.

Turning to `COC(=O)Cc1[nH]nc2c1C(c1ccc(O)c(OC)c1)C(C#N)=C(N)O2` (configuration not stated), the inhibition is 17.1%.

Take `CCCc1[nH]nc2c1C(Cc1ccccc1)C(C#N)=C(N)O2` (configuration not stated): the inhibition was 28.5%.

`Cc1ccc(C2C(C#N)=C(N)Oc3n[nH]c(C)c32)cc1` (configuration not stated): the inhibition is 52.9%.

Take `CCCc1[nH]nc2c1C(c1cccnc1)C(C#N)=C(N)O2` (configuration not stated): the inhibition was 9.46%.

For the compound `Cc1ccc(-c2ccc(C3C(C#N)=C(N)Oc4n[nH]c(C)c43)o2)cc1` (configuration not stated), the inhibition is 15.7%.

On to `CC(C)c1[nH]nc2c1C(c1cccnc1)C(C#N)=C(N)O2` (configuration not stated), for which the inhibition was 13.5%.

In the case of `CCCc1[nH]nc2c1C(c1ccc(O)c(OC)c1)C(C#N)=C(N)O2` (configuration not stated), the inhibition was 29.1%.

Take `Cc1[nH]nc2c1C(CCc1ccccc1)C(C#N)=C(N)O2` (configuration not stated): the inhibition is 68.1%.

In the case of `CC(C)NC(=O)/C=C/C(=O)O`, the inhibition was -17.6%.

As to `CCn1c(NCc2ccco2)nc2ccccc21`, the inhibition is 3.48%.

As for `Cc1cc(C)cc(OCC(=O)OCC(=O)c2ccc3c(c2)NC(=O)CO3)c1`, the inhibition is -0.31%.

In the case of `O=C(CNC(=O)c1ccccc1)NCC(=O)OCc1ccccc1Cl`, the inhibition was -2.59%.

For `O=C(CN(c1ccccc1)S(=O)(=O)c1ccc(F)cc1)NC1CCS(=O)(=O)C1` (configuration not stated), the inhibition is 8.02%.

As for `CCOc1ccc(CC(=O)N2CCN=C2SCc2ccc([N+](=O)[O-])cc2)cc1`, the inhibition was -3.75%.

`Cc1cc(C)c2cc(C(=O)N3CCC(Cc4ccccc4)CC3)[nH]c2c1`: the inhibition was -4.41%.

Regarding `COC(=O)c1ccc(C(=O)OC)c(NC(=O)CSc2cccc[n+]2[O-])c1`, the inhibition was -1.81%.

Regarding `Cc1ccc(-c2csc(/C(C#N)=C(\O)CCl)n2)cc1`, the inhibition is 6.37%.

For `Cc1ccc(C2C(C#N)=C(N)Oc3nc(-c4ccccc4)[nH]c32)o1` (configuration not stated), the inhibition was 94%.

Turning to `N#CC1=C(N)Oc2cc3ccccc3cc2C1c1cccnc1` (configuration not stated), the inhibition was 0.21%.

As for `Cc1ccc(-c2c(C#N)c(N)nc3c2CCCC3)s1`, the inhibition was 9.55%.

As for `CC(=O)c1nn(-c2cccc(Cl)c2)cc1C(=O)c1ccco1`, the inhibition is -0.97%.

Take `CC(=O)c1cc(Cl)ccc1OC(=O)c1ccco1`: the inhibition is -7.24%.

As for `CN(C)CCNC(=O)C(c1ccccc1)c1ccccc1`, the inhibition was 4.43%.

`COc1cccc(C(=O)NNC(=O)C(=O)N2CCCCC2)c1`: the inhibition was 5.57%.

Consider `O=C(Nc1ccc(C(=O)O)cc1)/C(=C\c1ccc2c(c1)OCO2)NC(=O)c1ccc(Br)o1`, for which the inhibition was 12%.

As to `O=C(Nc1cccc(C(=O)O)c1)/C(=C/c1ccc2c(c1)OCO2)NC(=O)c1cccc(Br)c1`, the inhibition was 51.7%.

With `COCCn1nnnc1C(c1ccccc1OC)N1CCN(c2ccccc2F)CC1` (configuration not stated), the inhibition is 0.44%.

Regarding `O=C(Cc1ccccc1)N1CCCC(c2nc(-c3ccc(S(=O)(=O)N4CCCC4)cc3)no2)C1` (configuration not stated), the inhibition was 0.8%.

Turning to `O=C(O)CCn1cc(/C=C/C(=O)c2ccc(Cl)cc2)c(-c2ccc(Br)cc2)n1`, the inhibition was 31.8%.

For `O=C(O)CCn1cc(/C=C/C(=O)c2ccc(Cl)cc2)c(-c2cccc(Br)c2)n1`, the inhibition is 6.04%.

As for `Nc1nonc1C(=O)N/N=C/c1cccc([N+](=O)[O-])c1`, the inhibition is 39.7%.

With `CN(C)c1ccc(/C=N/NC(N)=S)cc1[N+](=O)[O-]`, the inhibition was -6.38%.

As to `CCCNS(=O)(=O)c1ccc(N2CCCC2=O)c([N+](=O)[O-])c1`, the inhibition was -2.44%.

With `CC(C)N(C(=O)C1CC(=O)OC12CCCCC2)C(C)C` (configuration not stated), the inhibition was -0.49%.

As to `CCC(=O)Nc1c(-c2ccc(OC)cc2)c(=O)c2ccccc2n1C`, the inhibition is 0.6%.

Turning to `Cc1ccc(NS(=O)(=O)Cc2ccccc2)nc1`, the inhibition was -10.1%.

Consider `O=S(=O)(Cc1ccccc1)Nc1ccc(Br)cn1`, for which the inhibition is 8.11%.

Regarding `Cc1nc2c(cc1C(=O)N/N=C/c1ccc(O)c(O)c1)c(=O)n(C)c(=O)n2C`, the inhibition was 13.8%.

For the compound `Cc1ccccc1N1C(=O)CC2(CCCC2)CC1=O`, the inhibition was -2.41%.

Consider `Cc1ccc(/C=C2\NC(=S)NC2=O)cc1[N+](=O)[O-]`, for which the inhibition is -1.94%.

`CN(C)c1ccc(/C=N/N=C(N)N)cc1[N+](=O)[O-]`: the inhibition was 58.3%.

On to `COc1cc(/C=N/NC(N)=O)ccc1OC(=O)c1ccc(C)cc1`, for which the inhibition was -1.66%.

Take `Cc1ccc(-n2nnc3c(=O)n(CC(=O)N4CCC(C)CC4)cnc32)cc1`: the inhibition was 13.8%.

As for `OC1COC(OCC2OC(OCc3ccccc3)C(O)C(O)C2O)C(O)C1O` (configuration not stated), the inhibition was -0.69%.

Take `Cc1ccc(C(=O)O/N=C(\c2ccccc2)c2cccnc2)cc1`: the inhibition is -5.37%.

Consider `CC(=O)C1(C)N(O)C(C)(C)C(c2cccs2)=[N+]1[O-]` (configuration not stated), for which the inhibition was 11.1%.

`CC1(C)N(O)CC(c2cccs2)=[N+]1[O-]`: the inhibition was 39.9%.
